Compound activity: PubChem, several laboratories
Hits are enriched below; roughly 3.5% of the tested compounds scored in any of these assays.
Mtb UGM inh: M. tuberculosis UGM enzyme inhibitors, primary screen, biochemical, fluorescence polarization, single point; UDP-galactopyranose mutase (Mycobacterium tuberculosis (strain ATCC 25618 / H37Rv)), …; AID 504406, 2011; purified UGM, fluorescence polarization probe displacement; inhibition, % at 10 µM; 320,000 compounds, 0.06% hits; in the data active = inhibition above about 10%, passing the limit was not always enough
Rv3671c inh: Rv3671c serine protease inhibitors, primary screen, biochemical, fluorescence polarization, M. tuberculosis H37Rv. 320,000 compounds, 0.048% hits. inhibition, % at 5.96 µM; in the data active = inhibition above about 38%;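 also: extracellular domain of Rv3671c used as enzyme; 0% = enzyme with DMSO and 100% = no enzyme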
Mtb FBA inh: Mtb FBA enzyme inhibitors, primary screen, biochemical, fluorescence, strain H37Rv. purified M. tuberculosis FBA, fluorescence read-out. Fructose-bisphosphate aldolase (Mycobacterium tuberculosis (strain ATCC 25618 / H37Rv)), …. inhibition, % at 1 µM. 360,000 compounds, 2.3% hits. AID 588726, 2011; in the data active = inhibition above about 27%;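 also: 0% = vehicle and 100% = reference inhibitor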
Target sequence (P9WQA3 whole entry, looked up): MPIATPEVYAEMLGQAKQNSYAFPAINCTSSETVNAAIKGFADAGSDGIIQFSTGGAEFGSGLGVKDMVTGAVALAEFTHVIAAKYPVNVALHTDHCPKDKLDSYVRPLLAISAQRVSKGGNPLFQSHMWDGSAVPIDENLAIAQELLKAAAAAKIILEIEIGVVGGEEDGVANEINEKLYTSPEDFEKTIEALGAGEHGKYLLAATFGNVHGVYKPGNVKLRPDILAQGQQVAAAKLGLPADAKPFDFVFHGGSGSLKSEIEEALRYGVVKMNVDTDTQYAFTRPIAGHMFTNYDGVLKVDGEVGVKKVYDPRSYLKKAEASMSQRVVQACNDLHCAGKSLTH
GDH-TPI inh: GDH-TPI coupling enzyme inhibitors, primary screen, artefact control for M. tuberculosis FBA inhibitor project, biochemical, absorbance, full deck; AID 588335, 2011; 360,000 compounds, 1.2% hits; inhibition, % at 4.8 µM; GDH-TPI coupled enzyme counterscreen, NADH absorbance; in the data active = inhibition above about 30%;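 also: 0% = DMSO wells and 100% = wells lacking the enzyme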
Mtb betalactam: beta-lactam sensitization of Mtb H37Rv, H37Rv. M. tuberculosis H37Rv growth with meropenem, percent inhibition. inhibition, % at 25 µM. 330,000 compounds, 0.27% hits; call rule not given here;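 also: growth measured after seven days incubation then overnight dye step; 0% = bacteria only wells and 100% = bacteria with antibiotic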
Starred values were filed as active, the others as inactive; ? = inconclusive; nt = no result given; + = active, no number.

SMILES	Mtb UGM inh	Rv3671c inh	Mtb FBA inh	GDH-TPI inh	Mtb betalactam
Cc1cccc(C)c1-n1c(C)cc(/C=C2\NC(=O)NC2=O)c1C	0	-1	4	33*	66
COc1ccc(C(=O)N/C(=C\c2cccs2)c2nc3ccccc3[nH]2)cc1OC	1	3	4	49*	?
CC(C)CC1C(=O)N(Cc2cn(CCC3OCCO3)nn2)CCS(=O)(=O)N1Cc1ccc(-c2ccc(F)nc2)cc1 (configuration not stated)	nt	nt	4	6	nt
Cc1cc(=O)oc2cc(OCC(=O)N3C[C@H]4C[C@@H](C3)c3cccc(=O)n3C4)ccc12	-4	-3	6	-6	0
C=CCNC(=S)N/N=C/c1cccc([N+](=O)[O-])c1	0	-4	-2	5	-3
Cc1ccc(-c2ccc(/C=N/N=C3/NC(=O)C(CC(=O)O)S3)o2)c([N+](=O)[O-])c1 (configuration not stated)	2	-59	-4	36*	-3
Cc1cc(O)c(C)c(O)c1/C=N/NC(=O)c1cccnc1	4	24	-2	31*	8
Cc1c(C(=O)NNS(=O)(=O)c2ccccc2)sc(=S)n1C	-1	3	-1	20	6
NC1=NN=C(N2N=C(c3ccccc3)CC2(O)C(F)(F)F)n2ncnc2C1 (configuration not stated)	-1	-4	17	11	-2
CN(C)S(=O)(=O)c1cccc(-c2nnc(SCCNCCO)n2-c2ccc(F)cc2)c1	1	-7	2	8	8
N#Cc1c(N)n(CCNC(=O)c2cccs2)c2nc3ccccc3nc12	2	-6	+	9	-17
CC1(C)Cc2c(C#N)c(N3CCOCC3)nc(-c3ccccc3)c2CO1	0	-1	25	5	-5
CCCC(C)C(=O)Nc1ccc(S(=O)(=O)Nc2nccs2)cc1 (configuration not stated)	-1	-1	2	-3	-3
Cc1cc2cc3c(cc2nc1SCC(=O)O)OCCO3	-1	-8	4	33*	-9
C/C(=N\Nc1ccc(S(N)(=O)=O)cc1[N+](=O)[O-])c1cccnc1	2	10	-4	17	-1
Cc1ccc(C(=O)NN2C(=O)C3C4C=CC(C4)[C@@H]3C2=O)cc1 (some centres not stated)	4	2	4	7	-4
O=C(O)CCN1C(=O)c2ccc(NC(=O)c3ccco3)cc2C1=O	-2	0	10	4	-2
COc1cccc(C(=O)CC(=O)C(=O)Nc2cc(OC)c(OC)c(OC)c2)c1	3	4	nt	nt	2
CN(C)N1C(=O)c2c(Cl)c(Cl)c(Cl)c(Cl)c2C1=O	nt	nt	1	14	nt
NS(=O)(=O)c1ccc(N2N=C(c3ccccc3)CC2c2cccc(Br)c2)cc1 (configuration not stated)	nt	nt	+	27	nt
Cc1cc(C)c2cc(C#N)c(NCCNC(=S)NCCCN3CCOCC3)nc2c1	2	6	24	-1	-1
Nc1c(C(=O)c2ccccc2)oc2ccc(Br)cc12	3	-8	4	8	-20
C/C(=N\Nc1nc(C)cc(C)n1)c1ccc(C)o1	-3	1	0	32*	5
CC(=O)C1=C(O)C(=O)N(CCO)C1c1ccccc1 (configuration not stated)	-1	5	1	47*	0
Cc1cccn2c(=O)c(/C=C(\C#N)C(=O)NC3CCS(=O)(=O)C3)c(N3CCC(C(N)=O)CC3)nc12 (configuration not stated)	-2	-4	192*	0	-7
SMILES	Mtb UGM inh	Rv3671c inh	Mtb FBA inh	GDH-TPI inh	Mtb betalactam
Cc1cc(N/N=C/c2ccc(O)cc2O)nc(-n2nc(C)cc2C)n1	0	-7	0	36*	100
CCOC(=O)CN1C(=O)CCSc2ccc(Cl)cc21	0	0	-4	-9	-3
Cc1ccc(-c2nc(CNC(=O)c3cc(C)on3)cs2)cc1	0	-7	-1	-5	1
COc1ccc(/C=C(\NC(=O)c2ccccc2)C(=O)N/N=C/c2cccnc2)cc1	3	0	-2	39*	-2
Cn1c(N)c(C(=O)/C=C/c2ccccc2)c(=O)[nH]c1=O	-1	5	-3	12	-10
Cc1cccc(NC(=O)c2sc(NC(=O)c3ccco3)c(C#N)c2C)c1C	2	4	3	36*	5
COc1ccc(/C=N/NC(=O)c2ccc(Cn3cc([N+](=O)[O-])cn3)o2)cc1O	1	-2	0	37*	5
Cc1cc(/C=C2\C(=N)N3N=C(CC(=O)N4CCOCC4)SC3=NC2=O)c(C)n1-c1ccccc1	0	-7	1	34*	-3
COc1ccccc1NS(=O)(=O)c1cccc(C(=O)N/N=C/c2ccc(N3CCOCC3)cc2)c1	4	0	1	34*	-2
